Assay outcomes from PubChem BioAssay.
ssDAF12 agonist: activates DAF-12 receptor from parasite S. stercoralis | HEK293 ssDAF-12/GRIP1 lit1-tk-luc reporter, luminescence; % of 3 µM dafachronic acid response | hit rate 1% among 370,000 | activation, % at 6.8 µM;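 active means activation above the mean over all tested compounds plus 3 SD, cut at about 0.9% in these data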;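 further: 0% = DMSO-only wells and 100% = 3 µM delta7-dafachronic acid wells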
hgDAF12 agonist: hgDAF-12 agonism, primary luciferase screen | HEK293 GAL4-hgDAF12 UAS-luciferase reporter, agonist luminescence; normalized to butyrate control | activation, % at 6.8 µM | hit rate 1.8% among 370,000;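 active means activation above a cutoff set at the mean of all screened compounds plus 3 SD, cut at about 10% in these data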;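 further: 0% = DMSO wells and 100% = sodium butyrate wells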
DAX1 inh-1: inhibits human nuclear receptor DAX1. P51843. HEK293 Gal4-DAX1 luciferase reporter, luminescence. inhibition, % at 6.75 µM. hit rate 0.99% among 340,000. AID 504766;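 active means inhibition above the mean over all tested compounds plus 3 SD, cut at about 4.2% in these data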;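 further: 0% = DAX1-transfected cells with DMSO and 100% = empty-vector control cells with DMSO; inhibition shows as a rise in luminescence from relieved DAX1 repression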
DAX1 inh-2: inhibitors of DAX1 repression of SF-1 activated StAR promoter | HEK293T StAR-luciferase reporter, SF-1/DAX-1 repression relief | inhibition, % at 6.8 µM | hit rate 1.1% among 370,000;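 active means inhibition above the mean over all tested compounds plus 3 SD, cut at about 3.6% in these data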;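 further: 0% = DAX-1 cells with DMSO and 100% = cells lacking DAX-1 with DMSO; higher inhibition means more luminescence from relief of DAX-1 repression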
hcDAF12 agonist: activators of H. contortus DAF-12 nuclear receptor | hit rate 1.4% among 370,000 | HEK293 hcDAF-12 lit1-tk-luc reporter, luminescence; 0% DMSO, 100% Δ7-dafachronic acid | activation, % at 6.8 µM;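 active means activation above the mean of all tested compounds plus 3 SD, cut at about 5.5% in these data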;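 further: 100% = response to 3 µM Δ7-dafachronic acid high control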
hgDAF12 conf: confirmation of H. glycines DAF-12 agonists | shares compounds with hgDAF12 agonist | HEK293 GAL4-hgDAF12 luciferase reporter, agonist mode; percent of butyrate response | activation, % at 6.8 µM | hit rate 80% among 3,300 | AID 743050;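 active means mean activation over triplicate wells above the hit cutoff derived from the earlier primary screen, cut at about 11% in these data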;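 further: 0% = DMSO low control and 100% = 2 mM sodium butyrate high control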
LXR ag 2: LXR-beta agonism as DAF-12 counter-screen; shares compounds with hgDAF12 agonist; HEK293 Gal4-LXR luciferase reporter, 24 h; activation, % at 6.8 µM; 3,300 tested, under 10 active; AID 743051;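 active means mean activation of the triplicate above a set limit carried over from the primary screen, none filed active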
Target sequence (P55055 whole entry, looked up, the tested form may be a part): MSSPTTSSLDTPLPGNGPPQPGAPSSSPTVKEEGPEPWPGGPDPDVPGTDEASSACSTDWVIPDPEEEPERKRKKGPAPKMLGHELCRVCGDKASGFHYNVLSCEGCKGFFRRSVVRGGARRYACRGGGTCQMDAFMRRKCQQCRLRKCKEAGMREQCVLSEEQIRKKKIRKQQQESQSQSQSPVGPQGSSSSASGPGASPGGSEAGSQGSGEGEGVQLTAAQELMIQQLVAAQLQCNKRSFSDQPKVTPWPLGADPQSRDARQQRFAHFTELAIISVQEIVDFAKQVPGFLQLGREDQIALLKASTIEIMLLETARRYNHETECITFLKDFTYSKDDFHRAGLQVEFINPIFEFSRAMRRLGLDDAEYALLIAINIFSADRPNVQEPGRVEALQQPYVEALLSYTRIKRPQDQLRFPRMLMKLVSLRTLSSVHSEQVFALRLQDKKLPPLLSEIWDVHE
The depositor's hits bear a star; / = no result given. Compounds with a hit are over-represented: about 4.1% of the library has one in this group of screens.

SMILES | ssDAF12 agonist | hgDAF12 agonist | DAX1 inh-1 | DAX1 inh-2 | hcDAF12 agonist | hgDAF12 conf | LXR ag 2
CC1(c2ccccc2)NC(=O)N(CC(=O)NC(=O)NC2CCCC2)C1=O (configuration not stated) | -1.0 | 1.9 | 0.3 | -0.1 | 0.0 | / | /
CCOc1ccc(C(=O)Nc2cc(C)on2)cc1 | -0.7 | 14.2* | 0.3 | 2.3 | 2.5 | 14.5* | 0.7
COc1ccccc1CCn1cnc(-c2ccc(F)cc2)c1C(C)C | -1.7 | -0.5 | / | -0.1 | -3.2 | / | /
Cc1ccc(C(=O)NCC(c2ccco2)N2CCCCC2)s1 (configuration not stated) | -0.7 | 2.5 | 0.2 | 2.0 | 5.3 | / | /
Cc1nn(C(=O)c2cccs2)c(N)c1-c1ccccc1 | -0.5 | 15.0* | 3.1 | 3.7* | 4.7 | 16.6* | 0.5
Cc1ccc2nc(-c3ccc4c(c3)NC(=O)CO4)cn2c1 | -0.2 | 13.8* | 3.1 | 4.5* | 4.3 | 13.8* | 0.8
Cc1ccc(C(=O)Nc2ccc3c(c2)CCC3)o1 | -0.9 | 16.1* | 0.9 | 2.1 | 3.3 | 22.1* | 1.0
Oc1ccccc1-c1nnc(COc2ccccc2)o1 | -0.4 | 13.7* | 2.2 | 1.4 | 1.7 | 8.5 | 0.2
Nc1ccccc1NC(=O)c1ccccc1 | -1.0 | 27.0* | 7.4* | 4.3* | 2.1 | 50.9* | 0.2
O=Nc1ccc(O)c2ncccc12 | -1.6 | -11.8 | -2.5 | -2.9 | -1.3 | / | /
CN(C)c1ccc(N/C=C/C(=O)c2ccccc2)cc1 | -0.6 | 1.9 | 0.9 | -0.7 | -0.3 | / | /
COCCCNC(=O)C[C@@H]1C(=O)N(CCc2ccc(Cl)cc2)C2=CCCCC[C@]21C(=O)OC | -0.9 | -1.2 | / | -2.0 | -2.7 | / | /
c1ccc(Nc2ccc(NCCc3c[nH]c4ccccc34)cc2)cc1 | 0.7 | -0.2 | / | -0.7 | 1.7 | / | /
CCOC(=O)Cc1csc(NS(=O)(=O)c2ccc(Cl)cc2)n1 | -1.8 | -1.6 | 0.9 | 0.6 | 1.4 | / | /
C/C(=N/NC(=O)c1ccc(Br)o1)c1ccncc1 | 0.8 | 17.9* | 5.7* | 2.2 | 1.9 | 0.3 | 0.1
N/C(=N\C(=S)Nc1ccccc1)c1ccccc1 | 0.2 | 16.4* | 4.7* | 2.4 | 6.0* | 17.4* | 1.0
CCN(CC)c1ccc(N=Nc2ncn[nH]2)cc1 | -0.5 | 15.1* | / | 1.9 | 3.8 | 9.8 | 0.4
CCCC12CN3CCN(CC(C3)/C1=N\NC(=O)c1ccc(F)cc1)C2 | -0.8 | 13.3* | 0.0 | 0.6 | -0.2 | 1.8 | 0.2
Fc1ccc(OCc2nc(-c3ccc(Br)o3)no2)c(F)c1 | -0.8 | 9.1 | 0.6 | 1.1 | 2.1 | / | /
COc1ccc(-n2c(SCC(=O)Nc3cc(C)c(NC(=O)c4ccccc4)cc3OC)nnc2-c2cccnc2)cc1 | -0.7 | 0.0 | / | 0.0 | 2.4 | / | /
Cc1cccc(S(=O)(=O)NC(=O)C2(C)CCN2C(=O)Cc2ccc(-c3ccccc3)cc2)c1 (configuration not stated) | -0.1 | 0.7 | / | -0.3 | 1.1 | / | /
C[C@@H]1CN(c2ccc(N3CCN(C(=O)OC(C)(C)C)C[C@H]3C)cc2C#N)CCN1Cc1ccccc1 | -0.8 | 3.0 | / | -0.9 | -1.8 | / | /
COc1ccc(-c2cc(-c3nnc(SCC(=O)N4CCOCC4)n3N)[nH]n2)cc1 | -1.3 | 2.6 | / | 0.3 | -1.1 | / | /
CCOC(=O)CC[C@@H]1CC[C@]2(CCCN(C(=O)C(C)(C)C)C2)O1 | -0.9 | 4.3 | / | 0.0 | 1.3 | / | /
COc1ccc(-c2cc(=Nc3c(C)n(C)n(-c4ccccc4)c3=O)c3ccccc3o2)cc1 | 0.8 | 18.6* | 5.3* | 3.5 | 6.0* | 11.9* | 0.3
O=C(N/N=C/C(Br)=C/c1ccccc1)c1cccs1 | 0.9 | 23.7* | 4.5* | 2.6 | 2.8 | 14.9* | 0.6
FC(F)(F)c1ccc(-c2nc3ccccc3s2)cc1 | -0.5 | -6.3 | / | -1.8 | -0.1 | / | /
Cc1occc1C(=O)Nc1ccc2c(c1)CCC2 | 0.8 | 14.7* | 1.3 | 3.9* | 3.4 | 14.9* | 0.5
CC(C)=CC(=O)Nc1ccc(Cl)cc1 | 1.7* | 18.9* | 1.4 | 3.0 | 2.0 | 12.0* | 0.6
